Nrf2 inh – blocks Nrf2 signaling. A549 ARE-Fluc reporter, luciferase luminescence, 18-24 h. Potency, µM (doses to about 46 µM), for the others: at the top dose activity change, negative = inhibition, most hits filed as inhibitors. 360,000 tested, 2.1% active. AID 504444; further: on the % scale 0 is the no-effect control and ±100 the full control effect; nearly all actives have a fitted effect of over 60% in size
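Cells were seeded and rested 2 h, then exposed to compounds for 18-24 h. CellTiter-Fluor was read first as a viability measure. BugLite was added 15 min before the final luminescent read of ARE-luciferase activity in A549 cells.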
PINK1 expr mod – modulators of PINK1 expression; PINK1 immunofluorescence, high-content cytometry, 24 h; Potency, µM (highest dose often 76.6 µM), inactives show top-dose activation (PINK1 increase), hits mostly activators; 410,000 tested, 0.2% active; AID 624263; active means well fitted activation curve with a large enough effect; inconclusive means small, poorly fitted or top-dose-only effect; cell line not stated here; further: % of control where 0% means no effect; nearly all actives have a fitted effect of over 65% in size
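Stable cell line treated 24 h with compounds at 5 concentrations (CCCP controls), then fixed and immunostained for PINK1 plus nuclear and cell stains; PINK1 immunofluorescence quantified by laser-scanning microplate cytometry.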
Nrf2 ARE act – Nrf2 pathway activation; AREc32 ARE-luciferase reporter (MCF7-derived line), luminescence, 24 h; Potency, µM (titrated, usually from 46.1 µM), for the others: top-dose activation, hits mostly activators; 410,000 tested, 0.31% active; AID 624171; further: % of control where 0% means no effect; nearly all actives have a fitted effect of over 65% in size
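Steps: seed AREc32_Fluc cells (1000/well, 5% FBS OPTI-MEM); incubate overnight at 37 deg C; add 23 nL compound; incubate 24 hr; add Steady-Glo; hold 30 min RT; read luminescence.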
Epigenetic reg – regulators of epigenetic silencing causing reporter derepression in mouse cells. murine LDR cells, GFP reporter derepression, 30 h. 280,000 tested, 0.2% active. Potency, µM (highest dose often 53.9 µM), for the others: at the highest dose GFP activation, most hits filed as activators; further: % of control where 0% means no effect; nearly all actives have a fitted effect of over 60% in size
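Murine LDR cells bearing a silenced CMV-driven GFP reporter were exposed to compound for 30 h at 37 C. After PBS washes, GFP-positive cells (20-120 um objects) counted by laser-scanning microplate cytometry.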
A549 tox – A549 cytotoxicity, counter-screen for Nrf2 inhibitors; Potency, µM (titrated, usually from 46 µM), without a hit: top-dose activity change, negative = cytotoxicity, usual class: inhibitors; 390,000 tested, 0.16% active; AID 504648; A549 ARE-Fluc cells, CellTiter-Fluor viability, 18-24 h; further: on the % scale 0 is the no-effect control and ±100 the full control effect
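Cytotoxicity counterscreen: CellTiter-Fluor fluorescence was measured in A549 ARE_Fluc cells after 18-24 h of compound exposure in a concentration series. The subsequent BugLite luminescent read reports ARE-luciferase activity.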
Active calls of the source: *; ? = inconclusive; . = no result given; [ ] = dose if it differs, or a comment. Rows were chosen to be rich in hits. Some 2.4% of all compounds tested hit in one or more screens of this group. Unless noted, the call rests on the fitted dose curve; in most records, active means well fitted curve in the direction sought with a large enough effect; inconclusive means small, poorly fitted or top-dose-only effect, or another doubt; inactive means no such curve, though single readings can be large; an effect the other way counts as inactive or inconclusive. Potency means the concentration at half of the fitted maximal effect.

SMILES | Nrf2 inh | PINK1 expr mod | Nrf2 ARE act | Epigenetic reg | A549 tox
COc1ccnc(Oc2cccc(C(F)(F)F)c2)c1C(=O)N/C=N/OCc1ccccc1F | 21µM* | 0% | 2% | 3% | -14%
COc1cc(-c2noc(-c3cc4cccc(C)c4oc3=O)n2)cc(OC)c1OC | 8% | -1% | 0% | 0% | 10%
CCC(=O)c1cn(CC(=O)Nc2c(C)cccc2C)c2ccccc12 | 5% | 1% | 0% | . | 0%
Cn1nc(-c2cccnc2)nc2c(=O)n(C)c(=O)nc1-2 | 7.3µM* | 1% | . | . | 6.5µM*
COc1ccc(CCNC(=O)c2coc3ccccc3c2=O)cc1 | 13µM* | 0% | 0% | . | -7%
O=[N+]([O-])c1cc(CN2CCN(c3ccccc3)CC2)c(O)c2ncccc12 | 2.6µM* | 1% | -1%[9.22 µM] | ? | ?
S=C(NCc1ccc(Cl)cc1)Nc1ccncc1 | 13µM* | 5% | 0% | . | -5%
COC(=O)c1ccsc1NC(=O)CSc1nnnn1Cc1ccccc1 | -7% | -2% | 7.9µM* | -1% | 6%
COc1ccc(CNC(=O)Cn2c(=O)nc(-c3ccccc3F)c3cc(Cl)ccc32)cc1OC | . | 0% | 0% | -5% | 16µM*
C(=N\NCc1ccccc1)/c1ccc2ncccc2c1 | ? | 0% | 0% | 5% | 0%
CCN1/C(=C/C=C/c2oc3ccc4ccccc4c3[n+]2CC)Oc2ccc3ccccc3c21 | -5% | ? | 10% | 0.13µM* | -5%
Cc1ccc(/C=C/c2onc(C)c2S(=O)(=O)N2CCC(C(=O)N(CCC(C)C)Cc3ccco3)CC2)cc1 | . | 2% | 4% | 2% | 4%
CN1CC=C2C(C#N)=C(N)C(C#N)(C#N)[C@H](c3ccoc3)[C@H]2C1 | -3% | 40µM* | 0% | -4% | -1%
COc1ccc(-c2cn3cc([N+](=O)[O-])ccc3n2)cc1OC | 3.7µM* | 3% | 0% | 0% | -1%
Cc1cc(C)cc(C(=O)Nc2ccc(NC(=O)c3cccs3)cc2)c1 | 18µM* | 4% | 4% | . | ?
COCC(C)NCc1cc2ccc(OC)cc2nc1N1CCN(c2ccc(F)cc2)CC1 (configuration not stated) | . | 4% | . | . | .
COc1ccc(CN(C)CC(=O)Nc2ccccc2-c2ccccc2)c(OC)c1 | ? | 4% | 0% | -1% | -12%
Cc1nc(-c2ccc(S(=O)(=O)Nc3ccc(S(N)(=O)=O)cc3)cc2)co1 | -30% | -2% | 0% | . | -2%
CCn1c(=O)cc(SCC(=O)Nc2ccc(OC)c(OC)c2)c2ccccc21 | 16µM* | 3% | 1% | 2% | -26%
O=C(Nc1nnc(-c2ccc(F)cc2)o1)c1ccc(S(=O)(=O)N2CCOCC2)cc1 | 9.2µM* | 3% | 2% | . | -19%
Cc1ccc(NC(=O)CSc2nc3c(cc2C#N)C(=O)CCC3)cc1S(=O)(=O)N(C)C | ? | 18% | 2% | 12% | -3%
CCCCc1c(C)c(C#N)c2[nH]c3ccccc3n2c1=O | 18µM* | 40µM* | 3% | -1% | ?
O=C(N/N=C/c1cnc(N2CCCCC2)s1)c1ccc(C(F)(F)F)cc1 | ? | 7.1µM* | 1% | 2% | -26%
O=C(Nc1cccc(F)c1)C1CCCN(C(=O)c2ccc(Cl)cc2)C1 (configuration not stated) | 7.3µM* | -1% | 15% | . | -11%
CCOc1cccc2cc(C(=O)N3CC(C)OC(C)C3)c(=O)oc12 (configuration not stated) | 3% | 2% | -1% | . | 2%
SMILES | Nrf2 inh | PINK1 expr mod | Nrf2 ARE act | Epigenetic reg | A549 tox
CC(=O)Oc1cccc2c1C(=O)c1c(OC(C)=O)cc(C(=O)O)cc1C2=O | ? | 2% | 0% | 7% | 21µM*
O=C1c2cccc(O)c2C(=O)c2c(O)cccc21 | . | 0% | . | 1% | .
Cn1c(SCCOc2ccccc2)nnc1-c1ccc(NC(=O)CCc2ccccc2)cc1 | . | 0% | . | . | .
O=C(COC(=O)CNC(=O)c1ccccc1)Nc1cc(C(F)(F)F)ccc1Cl | 16% | . | . | . | -1%
CC/C(=N/Nc1ccccc1)c1cnnc(-c2ccccc2)n1 | 0% | ? | 0% | -1% | -4%
CC(=O)c1cc(-c2ccc(F)cc2)n(CC(=O)NC2CCCCCC2)c1C | . | -1% | -1% | 0% | 0%
O=S(=O)(c1cccc(F)c1)N1CCC(Oc2ccc(-n3cnnn3)cc2)CC1 | ? | 0% | -1% | -3% | ?
COc1ccc(C2NC(=O)NC(c3ccccc3)=C2c2nc3ccccc3s2)cc1 (configuration not stated) | ? | 0%[38.3 µM] | 0% | -4% | ?
O=C(/C=C/c1ccccc1)c1cc(Br)ccc(=O)c1O | 18µM* | 0% | ? | ? | ?
Cc1cc(C)cc(NC(=O)CCn2c(=O)c3cccn3c3ccccc32)c1 | 16µM* | 4% | 3% | . | -14%
COc1ccc(/C=C2\CCCC3C2=NN(C(=O)CSc2ncn[nH]2)C3c2ccc(OC)cc2)cc1 (configuration not stated) | ? | -4% | 3% | 0% | -15%
Cc1cc(NC(=O)c2cncc(Br)c2)ccc1NC(=O)c1cc2ccccc2o1 | 13µM* | 2% | 0% | . | ?
c1ccc(Oc2nc(NC3CCCCC3)c3[nH]cnc3n2)cc1 | . | . | . | 1% | .
COc1ccc(-c2cc(C(F)(F)F)n3nc(C(=O)N4CCCCC4)cc3n2)cc1 | ? | -1%[38.3 µM] | 0% | -1% | -4%
CCN1C(=O)[C@H]2[C@H]3[C@H](O)[C@H](O)C/C(=N/O[C@@H]4O[C@@H](COC(C)=O)[C@@H](OC(C)=O)[C@@H](OC(C)=O)[C@H]4OC(C)=O)[C@H]3CC[C@@H]2C1=O | . | . | . | 0%[10.1 µM] | .
Cc1cccc(CNCCn2cc(C(=O)Nc3ccccc3)nn2)c1 | . | -1% | . | . | .
CN(CC(=O)Nc1ccc(Cl)c(C(F)(F)F)c1)C(=O)c1ccc2c(c1)NC(=O)CS2 | 21µM* | -1% | 0% | . | -16%
COc1ccc(OC)c(C(=O)COC(=O)c2ccc(C)o2)c1 | -5% | 2% | 13µM* | -1% | -3%
Cc1ccc(C(=O)Nc2cc(Cl)ccc2-n2cncn2)o1 | 18% | -1% | 7% | . | 0%
COc1cccc(CNC(=O)CN(C)S(=O)(=O)c2ccc3[nH]c4c(c3c2)CCCC4)c1 | -7% | 2% | 4% | 1% | 0%
